Screening results: PubChem BioAssay, several laboratories
Rpn11 block – Rpn11 (PSMD14) deubiquitinase inhibitors, primary screen, biochemical, fluorescence polarization, uHTS; inhibition, % at 20 µM; human 26S proteasome, Ub4-pepOG fluorescence polarization; 20S core pre-blocked with epoxomicin; 360,000 tested, 0.59% active; 26S proteasome non-ATPase regulatory subunit 14 (Homo sapiens), O00487;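 active means inhibition at 20 µM, scaled to each plate's controls, above about 33%, limit read from the data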
EBNA-1 inh – EBNA-1 DNA-binding inhibitors, primary screen, biochemical, fluorescence polarization; inhibition, % at 14.8 µM; 300,000 tested, 0.34% active; AID 1950, 2009; in the data active means inhibition above about 28%
TPT1 inhibitor – Candida albicans TPT1 enzyme inhibitors, primary screen, biochemical, fluorescence polarization; recombinant caTPT1, FP RNA substrate dephosphorylation; inhibition, % at 5 µM; 300,000 tested, 0.81% active;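 active means inhibition above the mean of all tested compounds plus 3 SD, set per screening campaign, cut at about 24% in these data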;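 further: plate controls were DMSO alone for no effect and ferristatin control at 100 nM for full effect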
ZTA DNA inh – blocks Epstein-Barr virus ZTA, an EBNA-1 counter-screen; P03206; ZTA-DNA binding, fluorescence polarization; inhibition, % at 11 µM; 320,000 tested, 0.15% active; in the data active means inhibition above about 33%
GRIN3A LBD mod – binders of NR3A ligand-binding domain, primary screen, biophysical, differential scanning fluorimetry, uHTS. Glutamate receptor ionotropic, NMDA 3A (GRIN3A) ligand-binding domain. NR3A LBD differential scanning fluorimetry, Tm shift; 0% = protein alone, 100% = glycine-bound protein. Tm shift relative to glycine control, % at 25 µM. 340,000 tested, 2.5% active. AID 1259313, 2017;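 active means melting temperature shift of at least 10% of the positive control shift, at one fixed dose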
dFosB activator – activators of delta FosB homodimer, primary screen, biochemical, fluorescence polarization, TAMRA-CDK5 oligo, single point; purified delta FosB; percent of positive-control signal above neutral wells; activation, % at 25 µM; 340,000 tested, 0.99% active;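 active means mean activation above about 17%, with every replicate also reaching it, limit read from the data, passing the limit was not always enough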
Rpn11 inh conf – Rpn11 (PSMD14) deubiquitinase inhibitors, confirmation, biochemical, fluorescence polarization, single concentration; shares compounds with Rpn11 block; purified human 26S proteasome, Ub4-pepOG fluorescence polarization; proteasome pretreated with epoxomicin; inhibition, % at 20 µM; 1,900 tested, 29% active
MMP-2 inh – MMP-2 enzyme inhibition, confirmation, counter-screen for RPN11 inhibitor project, biochemical, fluorescence, single concentration. shares compounds with Rpn11 block. recombinant MMP-2, FRET peptide cleavage fluorescence. inhibition, % at 20 µM. 1,900 tested, 4% active;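 further: human MMP-2 activated beforehand with APMA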
Target sequence (P08253 whole entry, looked up): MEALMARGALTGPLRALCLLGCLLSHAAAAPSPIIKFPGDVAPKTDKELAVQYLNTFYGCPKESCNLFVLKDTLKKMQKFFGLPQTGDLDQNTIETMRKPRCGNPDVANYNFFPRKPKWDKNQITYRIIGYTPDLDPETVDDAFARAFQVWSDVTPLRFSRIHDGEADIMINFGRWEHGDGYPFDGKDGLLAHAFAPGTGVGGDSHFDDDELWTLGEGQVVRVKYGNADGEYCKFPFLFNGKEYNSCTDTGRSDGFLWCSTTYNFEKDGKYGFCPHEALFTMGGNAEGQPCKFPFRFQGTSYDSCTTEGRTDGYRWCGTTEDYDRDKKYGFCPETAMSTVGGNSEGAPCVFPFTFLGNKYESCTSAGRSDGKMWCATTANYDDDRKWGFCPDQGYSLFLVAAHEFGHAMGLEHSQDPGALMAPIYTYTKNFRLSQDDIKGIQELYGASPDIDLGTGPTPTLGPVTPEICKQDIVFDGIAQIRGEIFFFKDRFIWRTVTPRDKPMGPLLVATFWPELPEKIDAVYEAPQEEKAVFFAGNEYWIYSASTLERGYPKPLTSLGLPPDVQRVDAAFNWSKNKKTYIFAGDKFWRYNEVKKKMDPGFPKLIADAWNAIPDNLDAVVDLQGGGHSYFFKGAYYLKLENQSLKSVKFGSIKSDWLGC
Thrombin inh – bovine thrombin protease inhibition, confirmation, counter-screen for Rpn11 inhibitor project, biochemical, fluorescence polarization, single concentration; shares compounds with Rpn11 block; bovine thrombin cleavage of Ub4-pepOG; inhibition, % at 20 µM; 1,900 tested, 13% active;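 active means mean inhibition at least 40% at 20 µM, or signal 3 deviations below plate average, so some actives read negative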;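 further: plate controls were thrombin with DMSO for no effect and buffer wells lacking thrombin for full effect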
Starred values were filed as active, the others as inactive; nt = no result shown; + = active, no number. Sampled rows, rich in hits. Any-hit rate of the full collection: about 4.5%. Unless noted, no stated cut-off is given here; in the data, active means inhibition above about 40%; inactive means the rest.

SMILES	Rpn11 block	EBNA-1 inh	TPT1 inhibitor	ZTA DNA inh	GRIN3A LBD mod	dFosB activator	Rpn11 inh conf	MMP-2 inh	Thrombin inh
C=CC[n+]1c(-c2ccc(OCC)cc2)csc1NNC(=O)Nc1ccccc1	42*	-8	12	-9	-3	-25	-22	12	-28
CC(=O)c1ccccc1NC(=O)Cn1c(=O)cnc2ccccc21	41*	-8	21	-26	-4	-3	-9	3	12
COC(=O)c1cc2c(=O)c3ccccc3oc2nc1/C=C/N(C)C	44*	nt	nt	nt	-2	-28	30	-39	10
CCN(CC)c1ccc(/C=N/NC(=O)c2cccc(S(=O)(=O)Nc3ccccc3OC)c2)cc1	50*	0	1	8	1	0	57*	-19	33
OCCC1CN(Cc2cc3c(cc2Cl)OCO3)CCN1C1CCCC1 (stereo unspecified)	1	-17	-2	-4	-2	-7	nt	nt	nt
CCCCCCSc1ccc(-c2nc3cc(C)ccn3c2NC2CCCCC2)cc1	58*	nt	nt	nt	-7	-2	20	-15	6
CCC1CCCCN1CCCNC(=O)CNC(=O)c1nn(-c2ccc(OC)cc2)c(=O)c2ccccc12 (stereo unspecified)	4	5	-3	-1	-2	-11	nt	nt	nt
CC1CCN(S(=O)(=O)c2ccc(C(=O)OC(C)C(=O)NC3CCCCC3C)cc2)CC1 (stereo unspecified)	8	4	-2	-6	1	3	nt	nt	nt
COc1ccc(NC(=O)Cc2c(C)n(C(=O)c3ccc(Cl)cc3)c3ccc(OC)cc23)cc1	5	6	-5	2	-19	-7	nt	nt	nt
COc1ccc(-n2c(N)c(C(=O)Nc3c(C)n(C)n(-c4ccccc4)c3=O)c3nc4ccccc4nc32)cc1	88*	0	-6	-5	0	-19	7	-45	1
Cc1cccc(OCCCC(=O)N2CCCCCC2)c1C	47*	nt	nt	nt	1	2	-16	-1	-18
Cn1cccc1/C=N/n1cnnc1	0	6	1	2	-1	4	nt	nt	nt
COc1ccc2nc(/C(C#N)=C\c3ccc(C(=O)O)cc3)[nH]c2c1	43*	11	23	6	-8	-6	33	-23	27
NS(=O)(=O)c1ccc(N=Nc2ccc(O)c3ncccc23)cc1	86*	7	3	2	8	-9	70*	55*	13
COc1ccc(-c2coc3c(C(=O)Nc4cccc(NS(C)(=O)=O)c4)cccc23)c(C)c1	8	nt	nt	nt	nt	nt	nt	nt	nt
CNS(=O)(=O)c1ccc2nc(NC(=O)/C=C/c3ccco3)sc2c1	57*	-16	8	2	5	-11	4	-25	2
CCOc1ccc(/C=C2\CCC(C3CCCC3)C2=O)cc1OC (stereo unspecified)	1	3	2	-4	0	0	nt	nt	nt
Cc1ccc(-c2cc(C(=O)NCc3ccc4c(c3)OCO4)no2)cc1	-4	2	-2	-7	-1	4	nt	nt	nt
O=C(CCSc1ccc(Br)cc1)Nc1cccnc1	12	5	-1	-13	3	0	nt	nt	nt
CCCCN1C(=O)/C(=C2/Sc3ccccc3N2C)S/C1=N\c1ncn[nH]1	66*	-2	21	26	-23	-40	97*	-52	62*
CN(C)c1ccc(/C=N/NC(=O)c2nnn(-c3nonc3N)c2COc2ccc(F)cc2)cc1	138*	16	-2	7	11*	-10	-15	-38	-22
C=CCn1cc(/C=N/NC(=O)COc2cccc3cccnc23)c2ccccc21	59*	4	3	1	-4	-7	88*	-10	53*
O=C1CS(=O)(=O)N(Cc2ccc(F)cc2)c2ccccc21	66*	nt	nt	nt	0	3	-2	-22	-6
O=C(Cc1ccc(Cl)cc1Cl)Nc1ccc(OC(F)F)c(Cl)c1	0	-6	-1	2	7	4	nt	nt	nt
COc1cc(CN2c3ccccc3C(=O)CS2(=O)=O)cc(OC)c1	58*	nt	nt	nt	-2	-4	82*	-46	-18
SMILES	Rpn11 block	EBNA-1 inh	TPT1 inhibitor	ZTA DNA inh	GRIN3A LBD mod	dFosB activator	Rpn11 inh conf	MMP-2 inh	Thrombin inh
CC(C)(C)N(Cc1ccccc1)C(=O)CCc1ccccc1	-11	7	1	-8	0	-6	nt	nt	nt
Cn1ccc2cc(NC(=O)Nc3cccnc3)ccc21	66*	13	-3	19	-9	-3	8	-21	-2
CC(=O)Nc1ccc(C(=O)COC(=O)c2ccco2)c(F)c1	-4	nt	nt	4	0	-3	nt	nt	nt
CC(C)(C)OC(=O)N[C@@H](Cc1ccccc1)c1nnc(SCC(=O)O)o1	2	-2	-3	-12	-1	7	nt	nt	nt
COc1ccc(CCNC(=O)Cn2c(=O)n(-c3ccc(C)c(F)c3)c(=O)c3sccc32)cc1OC	2	6	-3	-4	-3	-1	nt	nt	nt
COc1cc2[nH]c(=O)c(C(=O)NCc3ccc(F)cc3)c(O)c2cc1OC	0	nt	nt	nt	0	3	nt	nt	nt
Cn1nc([N+](=O)[O-])nc1Sc1cccc2cccnc12	46*	-1	-2	13	3	-5	8	-33	-11
CCOC(=O)C1CCCN(C2=NC(=O)/C(=C/c3ccc(OC)cc3)S2)C1 (stereo unspecified)	0	-6	3	-9	-1	-3	nt	nt	nt
